In PubChem BioAssay (EPA / NIEHS) one finds outcome and AC50 data, which are given here for eleven compounds.

Inconclusive results are not listed. The source made the active and inactive calls. The calls were made as follows, unless noted: active = hit-call score of the fitted dose curve at least 0.9, where 1 is the maximum; inactive = score below 0.9.

Assay [1] addresses Paired box protein Pax-6 (Homo sapiens) (UniProt P26367). Description: ATG_Pax6_CIS: Attagene CIS-FACTORIAL HepG2 Assay for human Paired Box 6 (PAX6) (AID 2282956). The conditions noted are these: HepG2 CIS-FACTORIAL PAX6 reporter transcription, RNA readout; actives raise or lower the signal. An outline of the steps:
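Read-out is reporter transcript level, measured by RT-PCR with fluorescent primer extension and capillary electrophoresis after 24 h dosing of transfected HepG2 cells. Activity in either direction fitted relative to DMSO control.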

Assay [2] in a line: ATG_PXRE_CIS: Attagene CIS-FACTORIAL HepG2 Assay for human Pregnane X Receptor Element (PXRE) (AID 2282957). The conditions noted are these: HepG2 Attagene CIS-FACTORIAL PXRE reporter, mRNA; actives raise or lower the signal. In a few lines: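 Using HepG2 transfected with multiple reporter transcription units, endogenous factor-driven transcription was scored as reporter mRNA after 24 h exposure.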

Assay [3] is described as follows: ATG_PPRE_CIS: Attagene CIS-FACTORIAL HepG2 Assay for human Peroxisome Proliferator-activated Response Element (PPRE) (AID 2282958). Conditions: HepG2 PPRE cis-element reporter, Attagene transcription factor profiling; actives raise or lower the signal. An outline of the steps:
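Multiplexed reporter transcription units under cis-regulatory promoters were transfected into HepG2 cells to capture endogenous factor activity. A 24 h incubation preceded RNA isolation and fluorescent RT-PCR fragment analysis.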

Assay [4] can be described thus: ATG_RORE_CIS: Attagene CIS-FACTORIAL HepG2 Assay for human RAR-related Orphan Receptor Element (RORE) (AID 2282959). Conditions: HepG2 Attagene cis-factorial RORE reporter, mRNA; actives raise or lower the signal. In a few lines:
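Fluorescence intensity of reporter-specific cDNA fragments, separated by capillary electrophoresis, gives the signal. Source: HepG2 liver cells transiently transfected with cis-element reporters and exposed 24 h; DMSO-normalized bidirectional fit.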

Assay [5] can be described thus: ATG_Sox_CIS: Attagene CIS-FACTORIAL HepG2 Assay for human SRY-box transcription factor (SOX) (AID 2282960). Conditions: HepG2 Attagene cis-factorial SOX reporter, mRNA; actives raise or lower the signal. In a few lines:
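After 24 h of chemical treatment, transfected HepG2 reporter cells are lysed for total RNA. Transcript levels come from RT-PCR with labelled primer extension and capillary electrophoresis, analysed bidirectionally versus DMSO.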

The target of assay [6] is Transcription factor Sp1 (Homo sapiens) (UniProt P08047). Nature of the assay: ATG_Sp1_CIS: Attagene CIS-FACTORIAL HepG2 Assay for human Specificity Protein 1 (Sp1) (AID 2282961). The conditions noted are these: HepG2 Sp1 cis-reporter transcription, actives raise or lower the signal. In a few lines:
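Sp1-driven reporter mRNA, read as capillary electrophoresis fluorescence after RT-PCR, in transiently transfected HepG2 cells dosed for 24 h; signal change in either direction relative to DMSO.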

Assay [7] can be described thus: ATG_SREBP_CIS: Attagene CIS-FACTORIAL HepG2 Assay for human Sterol Regulatory Element Binding (SREBP) (AID 2282962). Conditions: HepG2 Attagene cis-factorial SREBP reporter, mRNA; actives raise or lower the signal. An outline of the steps: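 Endogenous SREBP activity read as cis-element-driven reporter transcript in transiently transfected HepG2, 24 h post-dosing; quantified via RT-PCR plus capillary electrophoresis of fluorescent fragments. Gain or loss of signal fitted relative to DMSO baseline.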

Assay [8] deals with Signal transducer and activator of transcription 3 (Homo sapiens) (UniProt P40763). Description: ATG_STAT3_CIS: Attagene CIS-FACTORIAL HepG2 Assay for human Signal Transducer and Activator of Transcription 3 (STAT3) (AID 2282963). The conditions noted are these: HepG2, Attagene cis-factorial STAT3 reporter transcription; actives raise or lower the signal. In a few lines:
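Readout: fluorescent reporter mRNA fragments resolved by capillary electrophoresis. Setup: HepG2 transfected with MRTUs reporting endogenous transcription-factor activity, dosed 24 h. Gain or loss of signal fitted bidirectionally against DMSO control.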

Assay [9] can be described thus: ATG_TA_CIS: Attagene CIS-FACTORIAL HepG2 Assay for human TA Basal Promoter (AID 2282964). Conditions: HepG2 Attagene CIS-factorial TA basal promoter reporter; actives raise or lower the signal. In a few lines:
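HepG2 cells transiently transfected with multiplexed cis-promoter reporter units, dosed 24 h. Reporter mRNA measured by RT-PCR, 6-FAM labelling, HpaI digestion and capillary electrophoresis; bidirectional fit versus DMSO baseline, serving as background control.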

The nature of assay [10]: ATG_TCF_b_cat_CIS: Attagene CIS-FACTORIAL HepG2 Assay for human T-Cell-Factor with beta-catenin (TCF/b-cat) (AID 2282965). The conditions noted are these: HepG2 TCF/beta-catenin cis-reporter transcription, actives raise or lower the signal. An outline of the steps:
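HepG2 cells transiently transfected with cis-promoter-driven multiplexed reporter units; reporter mRNA measured 24 h after dosing by RT-PCR, FAM labelling, HpaI digestion and capillary electrophoresis. Bidirectional fitting relative to DMSO baseline.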

The nature of assay [11]: ATG_TAL_CIS: Attagene CIS-FACTORIAL HepG2 Assay for human TAL Basal Promoter (AID 2282966).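 Also: background control endpoint measuring basal TAL promoter reporter mRNA not a specific factor.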 The conditions noted are these: HepG2 Attagene cis-factorial TAL promoter reporter; actives raise or lower the signal. An outline of the steps: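 After 24 hours of chemical exposure, transfected HepG2 cells yielded RNA that was converted to 6-FAM-labelled, HpaI-digested reporter fragments for capillary electrophoresis. Values derive from bidirectional fitting against DMSO controls.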

The nature of assay [12]: ATG_TGFb_CIS: Attagene CIS-FACTORIAL HepG2 Assay for human Transforming Growth Factor (TGF) (AID 2282967). The conditions noted are these: HepG2 Attagene CIS TGFb reporter, mRNA transcription; actives raise or lower the signal. An outline of the steps: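 HepG2 cells transiently transfected with cis-promoter-driven multiplexed reporter units; 24 h compound exposure. Reporter mRNA measured by RT-PCR, 6-FAM labeling, HpaI digestion and capillary electrophoresis; bidirectional fit versus DMSO baseline.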

Assay [13] can be described thus: ATG_VDRE_CIS: Attagene CIS-FACTORIAL HepG2 Assay for human Vitamin D Receptor Element (VDRE) (AID 2282968). The conditions noted are these: HepG2 VDRE cis-reporter transcription, actives raise or lower the signal. In a few lines:
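Transient MRTU transfection of HepG2, 24 h compound exposure. Readout: reporter transcripts via RT-PCR and capillary electrophoresis, fluorescence. Bidirectional fit vs DMSO.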

Assay [14] has as its target Estrogen receptor (Homo sapiens) (UniProt P03372). Nature of the assay: ATG_ERa_TRANS: Attagene TRANS-FACTORIAL HepG2 Assay for human Estrogen Receptor alpha (ERa) (AID 2282970; active = hit-call score of the fitted dose curve at least 0.9, where 1 is the maximum). Conditions: HepG2 Attagene TRANS ERa GAL4 reporter, mRNA. In a few lines:
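Liver-derived HepG2 cells expressing chimeric nuclear receptor-Gal4 proteins from transient transfection were exposed for 24 hours. Gain of reporter mRNA signal versus DMSO, read by capillary electrophoresis of FAM-labelled PCR products, was recorded.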

Assay [15] can be described thus: ATG_GAL4_TRANS: Attagene TRANS-FACTORIAL HepG2 Assay for GAL4 (Internal Marker) (AID 2282976; active = hit-call score of the fitted dose curve at least 0.9, where 1 is the maximum). Conditions: HepG2 Attagene TRANS GAL4 internal marker reporter. In a few lines:
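First, HepG2 cells were transfected with reporter units under GAL4-UAS control. Next, they were treated with chemical for 24 h. Finally, RNA was reverse-transcribed, PCR-amplified, FAM-labelled and resolved by capillary electrophoresis, with induction scored against DMSO.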

The target of assay [16] is X-box-binding protein 1 (Homo sapiens) (UniProt P17861). Description: ATG_Xbp1_CIS: Attagene CIS-FACTORIAL HepG2 Assay for human X-box Binding Protein 1 (XBP1) (AID 2282972). Conditions: HepG2 XBP1 cis-element reporter, Attagene multiplex; actives raise or lower the signal. An outline of the steps:
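Reporter transcripts were quantified by RT-PCR with fluorescent primer extension and capillary electrophoresis after 24 h chemical exposure. Cells: transiently transfected HepG2 carrying cis-regulated reporter constructs; data fitted bidirectionally relative to DMSO.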

Assay [17] in a line: ATG_M_19_TRANS: Attagene TRANS-FACTORIAL HepG2 Assay for M19 Transcription Factor (Internal Marker) (AID 2282974; active = hit-call score of the fitted dose curve at least 0.9, where 1 is the maximum). Conditions: HepG2 Attagene TRANS-FACTORIAL M19 internal marker reporter. In a few lines: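 Measured here: internal-marker reporter transcript from HepG2 cells transfected with MRTUs, harvested at 24 h. cDNA PCR products were 6-FAM labelled by primer extension, cut with HpaI for 2 h at 37 C, and resolved by CE.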

Paired box protein Pax-6 (Homo sapiens), sequence (P26367 whole entry, looked up): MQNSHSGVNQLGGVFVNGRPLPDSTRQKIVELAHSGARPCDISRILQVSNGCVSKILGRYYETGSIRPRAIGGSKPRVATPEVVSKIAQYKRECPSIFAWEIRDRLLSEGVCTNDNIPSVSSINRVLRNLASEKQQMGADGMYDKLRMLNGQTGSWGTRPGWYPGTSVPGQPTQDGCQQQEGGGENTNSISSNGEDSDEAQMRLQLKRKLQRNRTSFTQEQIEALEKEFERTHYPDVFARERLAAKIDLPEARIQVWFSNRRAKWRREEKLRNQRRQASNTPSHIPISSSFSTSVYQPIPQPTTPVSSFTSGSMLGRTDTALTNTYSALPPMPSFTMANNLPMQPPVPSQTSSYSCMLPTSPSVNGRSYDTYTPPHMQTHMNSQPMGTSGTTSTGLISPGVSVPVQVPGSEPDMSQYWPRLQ
X-box-binding protein 1 (Homo sapiens), sequence (P17861 whole entry, looked up): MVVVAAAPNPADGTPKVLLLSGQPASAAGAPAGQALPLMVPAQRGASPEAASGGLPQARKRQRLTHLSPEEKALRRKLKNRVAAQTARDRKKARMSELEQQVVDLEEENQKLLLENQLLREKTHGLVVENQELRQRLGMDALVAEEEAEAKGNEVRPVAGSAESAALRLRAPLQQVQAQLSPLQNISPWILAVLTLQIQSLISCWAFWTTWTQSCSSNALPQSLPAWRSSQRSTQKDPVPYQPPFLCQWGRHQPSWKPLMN
Signal transducer and activator of transcription 3 (Homo sapiens), sequence (P40763 whole entry, looked up, the tested form may be a part): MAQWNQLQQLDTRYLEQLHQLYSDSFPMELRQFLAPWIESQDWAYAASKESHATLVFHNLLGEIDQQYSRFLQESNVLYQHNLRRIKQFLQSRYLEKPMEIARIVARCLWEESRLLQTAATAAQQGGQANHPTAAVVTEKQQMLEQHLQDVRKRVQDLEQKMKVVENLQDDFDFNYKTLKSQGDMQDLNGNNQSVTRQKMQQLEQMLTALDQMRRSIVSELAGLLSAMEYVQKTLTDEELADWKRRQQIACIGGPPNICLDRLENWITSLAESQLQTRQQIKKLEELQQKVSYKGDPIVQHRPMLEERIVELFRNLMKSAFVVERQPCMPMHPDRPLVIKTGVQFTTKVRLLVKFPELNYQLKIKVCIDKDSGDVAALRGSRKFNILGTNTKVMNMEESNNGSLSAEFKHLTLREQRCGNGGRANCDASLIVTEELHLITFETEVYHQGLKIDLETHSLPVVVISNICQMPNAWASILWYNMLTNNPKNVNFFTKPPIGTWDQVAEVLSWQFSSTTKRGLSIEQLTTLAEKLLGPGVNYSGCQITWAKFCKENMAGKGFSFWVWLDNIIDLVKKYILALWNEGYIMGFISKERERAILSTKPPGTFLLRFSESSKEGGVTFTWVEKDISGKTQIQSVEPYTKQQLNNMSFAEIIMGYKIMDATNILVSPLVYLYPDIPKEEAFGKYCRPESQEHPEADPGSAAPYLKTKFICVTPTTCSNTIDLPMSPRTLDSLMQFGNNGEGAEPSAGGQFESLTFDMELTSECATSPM
Estrogen receptor (Homo sapiens), sequence (P03372 whole entry, looked up, the tested form may be a part): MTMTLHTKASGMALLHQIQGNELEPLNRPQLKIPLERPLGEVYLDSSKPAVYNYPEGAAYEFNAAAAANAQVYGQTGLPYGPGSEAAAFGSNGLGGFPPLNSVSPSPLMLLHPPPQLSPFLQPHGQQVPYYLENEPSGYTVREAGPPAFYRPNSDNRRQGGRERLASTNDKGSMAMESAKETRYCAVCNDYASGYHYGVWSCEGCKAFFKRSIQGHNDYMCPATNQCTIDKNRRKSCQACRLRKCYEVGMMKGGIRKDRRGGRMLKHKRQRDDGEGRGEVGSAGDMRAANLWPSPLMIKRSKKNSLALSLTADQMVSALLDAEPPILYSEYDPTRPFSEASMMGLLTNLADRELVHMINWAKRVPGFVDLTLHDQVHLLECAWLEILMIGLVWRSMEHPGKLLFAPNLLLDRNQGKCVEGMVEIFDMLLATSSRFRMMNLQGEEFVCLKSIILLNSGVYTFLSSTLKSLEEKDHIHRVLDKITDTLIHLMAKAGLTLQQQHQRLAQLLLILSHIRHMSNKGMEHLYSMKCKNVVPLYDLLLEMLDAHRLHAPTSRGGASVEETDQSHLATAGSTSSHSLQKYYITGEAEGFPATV
Transcription factor Sp1 (Homo sapiens), sequence (P08047 whole entry, looked up): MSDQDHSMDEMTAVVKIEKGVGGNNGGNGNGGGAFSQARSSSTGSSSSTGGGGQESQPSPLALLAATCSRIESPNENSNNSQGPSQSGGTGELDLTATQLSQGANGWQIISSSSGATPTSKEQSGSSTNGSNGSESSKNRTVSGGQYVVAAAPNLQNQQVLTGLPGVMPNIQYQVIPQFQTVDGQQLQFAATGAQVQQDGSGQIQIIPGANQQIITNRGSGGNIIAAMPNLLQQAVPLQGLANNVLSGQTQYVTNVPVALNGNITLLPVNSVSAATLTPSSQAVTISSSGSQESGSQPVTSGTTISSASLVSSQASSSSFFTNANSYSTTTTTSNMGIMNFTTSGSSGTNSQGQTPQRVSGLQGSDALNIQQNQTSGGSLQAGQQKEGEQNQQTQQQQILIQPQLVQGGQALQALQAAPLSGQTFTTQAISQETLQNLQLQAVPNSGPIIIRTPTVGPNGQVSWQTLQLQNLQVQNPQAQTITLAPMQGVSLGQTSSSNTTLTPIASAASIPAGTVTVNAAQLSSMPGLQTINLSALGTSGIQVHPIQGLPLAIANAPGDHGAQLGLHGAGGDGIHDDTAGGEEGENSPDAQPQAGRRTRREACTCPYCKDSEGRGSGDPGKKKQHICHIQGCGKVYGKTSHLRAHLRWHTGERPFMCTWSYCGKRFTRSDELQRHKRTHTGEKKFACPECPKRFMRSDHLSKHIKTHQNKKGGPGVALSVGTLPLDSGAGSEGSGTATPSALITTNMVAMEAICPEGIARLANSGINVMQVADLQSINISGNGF

`CCCCCCCCCCCCC`: the result in assay [1], in assay [2], in assay [3], in assay [4], in [5] and in assay [6] was inactive. For the same compound, the outcome in assay [7], in assay [8], in assay [9], in [10], in [11] and in assay [12] was inactive. Also, the outcome in assay [13], in assay [14] and in assay [15] was inactive.

In the case of `CC(c1cc(C(C)(C)C)cc(C(C)(C)C)c1O)c1cc(C(C)(C)C)cc(C(C)(C)C)c1O`, the compound was classed as inactive in assay [1], in assay [3], in [4], in assay [5], in assay [6] and in [7]. In addition, the call in assay [8], in [10], in assay [11], in [12], in [13] and in assay [16] was inactive. Further, the AC50 in [2] was 0.078 µM (active).

As to `CC1=CCC2CC1C2(C)C` (stereo not drawn), the outcome in assay [1], in assay [3], in assay [4], in [5], in [6] and in [7] was inactive. Moreover, the outcome in assay [8], in assay [9], in assay [10], in [11], in [14] and in assay [16] was inactive. Moreover, the outcome in [17] and in assay [15] was inactive. The AC50 in assay [2] is 37.2 µM (active).

Regarding `CCCCCCCC(=O)OCC(COC(=O)CCCCCCC)OC(=O)CCCCCCC`, the compound was classed as inactive in assay [1], in assay [2], in assay [3], in [4], in assay [5] and in [6]. In addition, the call in assay [7], in [8], in assay [10], in assay [11], in assay [13] and in [14] was inactive. Besides, the compound was classed as inactive in assay [16], in [17] and in assay [15].

In the case of `CCN1CN(CC)CN(CC)C1`, the outcome in assay [1], in [3], in [4], in [7], in assay [9] and in [11] was inactive. The result in assay [12], in [14] and in assay [17] was inactive. For the same compound, the AC50 in [2] is 119 µM (active); in assay [5] it was 138 µM (active); in assay [6], 163 µM (active); in assay [10] it was 132 µM (active); in assay [16], 162 µM (active).

In the case of `CC1CC(=O)CC(C)(C)C1` (stereo not drawn), the compound was classed as inactive in assay [1], in [2], in [3], in assay [5], in assay [6] and in assay [7]. Besides, the result in assay [8], in assay [9], in [10], in assay [11], in assay [12] and in [13] was inactive. For the same compound, the compound was classed as inactive in [16].

As for `CCCCc1ccc(Cl)cc1`, the result in assay [1], in assay [2], in assay [3], in [4], in assay [5] and in [6] was inactive. Besides, the compound was called inactive in assay [7], in assay [8], in assay [9], in assay [10], in [11] and in assay [12]. The result in [14], in assay [16] and in assay [15] was inactive.

`CC1(C)C(=O)N(CO)C(=O)N1CO`: the compound was called inactive in [1], in assay [3], in assay [4], in assay [5], in [6] and in [7]. In addition, the compound was called inactive in [8], in assay [9], in [10], in assay [11], in [13] and in [15]. The AC50 in assay [2] was 27.8 µM (active).

For `O=C1CCCCC1C1CCCCC1` (stereo not drawn), the compound was classed as inactive in [1], in assay [3], in [5], in [6], in assay [7] and in [8]. The compound was classed as inactive in assay [9], in [10], in assay [11], in assay [12], in [13] and in assay [14]. In addition, the compound was classed as inactive in [17] and in assay [15]. Moreover, the AC50 in assay [2] was 27.3 µM (active).

In the case of `CCC(C)c1ccccc1` (stereo not drawn), the compound was classed as inactive in assay [1], in [2], in assay [3], in [4], in assay [5] and in assay [6]. In addition, the compound was called inactive in [7], in assay [8], in assay [9], in [10], in assay [11] and in assay [12]. Further, the result in assay [16], in [17] and in [15] was inactive.

Consider `CCC[Si](OC)(OC)OC`, for which the call in assay [1], in assay [4], in [5], in [6], in [7] and in assay [8] was inactive. Also, the compound was classed as inactive in [9], in [10], in assay [11], in [12], in [13] and in assay [14]. The call in assay [16] and in assay [17] was inactive. For the same compound, the AC50 in assay [2] is 129 µM (active).

What is called AC50 is the midpoint of the concentration-response curve, whichever way the signal moves.
